Screening data as filed in PubChem BioAssay.
Only some compounds are listed: those with a hit (about 9.2% of all), similar ones and a draw of the others.
NPC1 prom act = activates the NPC1 promoter. Huh7 NPC1 promoter luciferase reporter, 24 h. Potency, µM (titrated, usually from 9.22 µM), inactives show at the top dose activation, most hits filed as activators. hit rate 2.4% among 320,000. AID 485313; also: % of control where 0% means no effect; nearly all actives have a fitted effect of over 60% in size
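Luminescence from an NPC1 promoter-driven luciferase reporter in stably transfected Huh7 cells was measured after 24 h compound treatment at 37 °C, followed by 10 min ambient incubation with luciferase detection reagent.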
ELG1 genotox = genotoxicity induction in ELG1-luciferase HEK293T cells | HEK293T ELG1-luciferase reporter, luminescence, 16 h | Potency, µM (top dose mostly 46 µM), without a hit: top-dose activity change, positive = activation, most hits filed as activators | hit rate 1.3% among 330,000; also: % of control where 0% means no effect; nearly all actives have a fitted effect of over 60% in size
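Quantitative HTS format in 1536-well plates. HEK293T ELG1-luciferase reporter cells receive test compound and are incubated 16 hr at 37 °C, 5% CO2; ONE-Glo added, 30 min room temperature, then luminescence read.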
SMN2 splice up = enhancers of SMN2 splice variant expression. HEK293 SMN2-luciferase splicing reporter, luminescence, 30-36 h. Potency, µM (series often up to 46.1 µM), for the others: at the highest dose activity change, positive = activation, hits mostly activators. hit rate 2.8% among 210,000. AID 1458; also: % of control where 0% means no effect; nearly all actives have a fitted effect of over 55% in size
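HEK293 cells carry an SMN2 […]–luciferase reporter in which exon 7 inclusion puts luciferase in frame. Cells were plated 10-12 h before compound addition, then incubated 30-36 h at 37C. ONE-Glo luminescence was read; sodium butyrate at 4.5 mM final served as control.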
ELG1 DNA repair = ELG1-dependent DNA repair inhibition; HEK293T ELG1-luciferase reporter, luminescence, 16 h; DNA damage induced by 5-fluorouridine; Potency, µM (series often up to 46.1 µM), inactives show at the top dose activity change, negative = inhibition, usual class: inhibitors; hit rate 2.3% among 330,000; also: % is scaled to controls: 0 for no effect and ±100 for the full control effect; nearly all actives have a fitted effect of over 55% in size
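5-Fluorouridine DNA damage + compound/DMSO, 2,000 cells/well, 16 h, 37 °C/5% CO2. ONE-Glo, 30 min RT, luminescence. Readout = decrease in reporter signal.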
Rab9 promoter act = activators of Rab9 promoter. Huh7 Rab9 promoter-luciferase reporter, luminescence, 24 h. Potency, µM (titrated, usually from 9.22 µM), for the others: at the top dose activation, negative = inhibition, usual class: activators. hit rate 2.8% among 320,000; also: % of control where 0% means no effect; nearly all actives have a fitted effect of over 60% in size
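Rab9 promoter-driven luciferase in stably transfected Huh7 cells; 1500 cells/well rested 2 h, exposed to compound in DMSO for 24 h at 37 °C, 5% CO2. Luminescence read 10 min after adding luciferase reagent at ambient temperature.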
FLuc modulator = counter-screen for miR-21 project: firefly luciferase inhibitors or activators; Potency, µM (series often up to 57.5 µM), for the others: top-dose activity change, negative = inhibition, most hits filed as inhibitors; purified FLuc, Km substrates, luminescence inhibition; P08659; AID 588342; hit rate 6.9% among 360,000;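 also: plate controls were vehicle for no effect and reference inhibitor for full effect; nearly all actives have a fitted effect of over 55% in size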
Target sequence (P08659 whole entry, looked up): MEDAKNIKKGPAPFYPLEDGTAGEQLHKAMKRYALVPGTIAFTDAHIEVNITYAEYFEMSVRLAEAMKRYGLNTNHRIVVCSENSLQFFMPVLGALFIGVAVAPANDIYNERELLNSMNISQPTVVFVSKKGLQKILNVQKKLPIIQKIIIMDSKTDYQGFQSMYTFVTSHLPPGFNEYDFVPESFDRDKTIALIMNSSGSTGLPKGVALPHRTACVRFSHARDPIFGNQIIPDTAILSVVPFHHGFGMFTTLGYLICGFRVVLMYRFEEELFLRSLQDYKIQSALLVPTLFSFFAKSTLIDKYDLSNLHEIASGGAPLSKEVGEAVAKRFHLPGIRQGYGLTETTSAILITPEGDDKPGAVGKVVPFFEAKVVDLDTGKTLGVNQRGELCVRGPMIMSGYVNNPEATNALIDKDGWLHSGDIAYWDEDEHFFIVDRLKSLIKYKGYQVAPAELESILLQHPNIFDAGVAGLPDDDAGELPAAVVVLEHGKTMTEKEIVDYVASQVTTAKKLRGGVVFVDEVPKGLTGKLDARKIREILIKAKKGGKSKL
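Biochemical qHTS of compounds, final roughly 60 µM downward over six points, against 10 nM purified firefly luciferase using Km concentrations of substrates (10 uM D-luciferin, 10 uM ATP) in Tris acetate pH 7.5 buffer; luminescence output.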
The depositor's hits bear a star; ? = inconclusive; · = no result given; [ ] = dose if it differs, or a comment. Calls follow the shape of the dose curve; as a rule, active = well fitted curve in the direction sought with a large enough effect; inconclusive = small, poorly fitted or top-dose-only effect, or another doubt; inactive = no such curve, though single readings can be large; an effect the other way counts as inactive or inconclusive. Potency is read from the fitted curve at half-maximal effect.

SMILES	NPC1 prom act	ELG1 genotox	SMN2 splice up	ELG1 DNA repair	Rab9 promoter act	FLuc modulator
CSc1nc2ccc(Nc3nc(N4CCOCC4)nc(N4CCOCC4)n3)cc2s1	-4.8%	-19.4%	-4.2%	5.17µM*	-3.0%	1.2%
Cc1ccc2c(c1)C(c1ccccc1)N(C(=O)c1ccccc1[N+](=O)[O-])CC(=O)N2 (configuration not stated)	-1.2%	-4.4%	·	20.6µM*	-6.0%	-1.6%
CC1=C(C(=O)OC2CCCC2)C(c2coc3ccccc3c2=O)C2=C(CC(C)(C)CC2=O)N1 (configuration not stated)	0.9%	-5.4%	·	?	-3.2%	-3.6%
CN(Cc1ccccc1)C(=O)c1ccco1	1.3%	3.4%	·	20.4%	-0.1%	2.6%
COc1cccc(/C=C/c2ccccn2)c1O	1.26µM*	7.3µM*	·	?	2.82µM*	3.01µM*
COc1ccc(-c2cn3nc(SCC(=O)NC4CCCCC4)ccc3n2)cc1	0.562µM*	?	·	?	0.708µM*	0.338µM*
O=C(c1cc2c(s1)-c1ccccc1OC2)N1CCCC1	?	?	-22.1%	?	2.82µM*	12µM*
Clc1cccc(Cl)c1-c1noc(-c2ccno2)n1	-2.9%	2.5%	·	19.4%	-0.8%	-0.1%
O=C(NCc1ccccc1C(F)(F)F)c1cccc2c1C(=O)c1ccc(N3CCOCC3)cc1S2(=O)=O	·	4.8%	·	5.17µM*	·	·
C=C1c2ccccc2NC(=O)N1c1ccc(OC)cc1	-4.6%	8.5%	·	?	-0.3%	2.8%
Cc1ccc(C2CC(c3cccs3)n3nc(N)nc3N2)cc1 (configuration not stated)	-1.4%	0.2%	-11.4%	3.9%	-4.7%	-12.6%
O=C(CSc1ccc2nnc(CCNC(=O)c3ccc(F)cc3)n2n1)NCc1ccco1	-5.0%	1.3%	·	-4.4%	-0.1%	1.3%
COc1ccc(C(CNc2ccc(S(=O)(=O)N3CCN(C)CC3)cc2[N+](=O)[O-])N(C)C)cc1 (configuration not stated)	-1.2%	-0.2%	·	-3.4%	-3.2%	3.3%
O=C(Nc1ccc2c(c1)OCCO2)c1cc2sccc2n1Cc1ccc(F)cc1	12.5%	-0.7%	-30.4%	?	27.9%	?
CN(C(=O)CCN1C(=O)S/C(=C\c2ccccc2)C1=O)C1CCS(=O)(=O)C1 (configuration not stated)	-4.1%	-0.5%[9.26 µM]	·	7.7%	8.2%	-19.4%
Cc1ccc(CSc2nc3ccncc3n2Cc2nc(-c3ccc(Cl)cc3)oc2C)cc1	·	·	-0.5%	·	·	?
Cc1cc(O)c(C(=O)/C=C/c2cccc([N+](=O)[O-])c2)c(=O)o1	-12.9%	1.3%	·	1.1%	-15.7%	21.3µM*
c1ccc(-n2ncc3c(NCc4cccnc4)ncnc32)cc1	?	?	38.3%	?	?	16.9µM*
CCc1ccc(N=C2NC(=O)/C(=C/c3ccc(OCC(=O)O)c(OC)c3)S2)cc1	-1.4%	-0.6%	·	2.9%	0.0%	?
Cc1ccc(C#CC[N+]2(CC#Cc3ccc(C)cc3)CCCCC2)cc1	-30.5%	-9.6%	-52.5%	11.6µM*	-26.7%	-1.4%
CCN1C(=O)/C(=C/C=C2\C=CN(CC)c3ccccc32)SC1=S	?	?	9.1%	?	3.16µM*	?
O=S(=O)(O)c1ccc2cc(N=Nc3cc(S(=O)(=O)O)c4cccnc4c3O)ccc2c1	·	·	5.0%[9.22 µM]	·	·	·
O=C1CCSC2(C(=O)N(Cc3ccc(F)cc3)c3ccccc32)N1c1ccc(Cl)cc1 (configuration not stated)	·	·	·	·	·	-14.6%
COc1ccc(NC(=O)C(Cc2ccccc2)NS(=O)(=O)c2ccc(Br)s2)cc1OC (configuration not stated)	·	·	-20.7%	·	·	-18.0%
Cc1ccc(NC(=O)/C=C/c2cccs2)c([N+](=O)[O-])c1	3.16µM*	?	?	?	3.16µM*	1.51µM*
Cc1ccc(S(=O)(=O)N2CCC[C@H]2C(=O)OCC(=O)N2CCc3ccccc32)cc1	·	-0.9%	·	6.1%	·	·
CC1CCC2(CC1)NC(=O)N(CC(=O)c1ccc(CNC(=O)C(C)(C)C)s1)C2=O (configuration not stated)	0.5%	0.8%	·	-6.5%	-1.6%	·
Cc1ccc(O)c(NC2=C(Cl)C(=O)N(Cc3ccccc3)C2=O)c1	-1.1%	0.0%	3.0%	7.1%	-6.8%	21.3µM*
